This passage reports growth results from PubChem BioAssay (NCI).

Each structure is given as a SMILES string. This is part of a sample that, as a whole, favours compounds with a hit. Of some 83,000 tested, about 20% had one in any assay.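 Compound tested at a single concentration for 48 hours in 96-well plates; a percent growth value below 10 was scored as active.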 Values without a mark were called inactive. Active and inactive are the calls of the source.

Some test systems named below: NCI-H23 lung; NCI-H226 lung; NCI-H322M lung; HOP-62 NSCLC; NCI-H460 lung; HOP-92 NSCLC; NCI-H522 lung; A549/ATCC NSCLC; 786-0 renal; COLO 205 colon.
Holding throughout (experiment): NCI-60 one-dose screen, 48 h (100 = growth as untreated, 0 = no growth, -100 = all killed)
Common to all, as to settings: 10 µM unless noted

As to `COc1cccc(Cc2cc(-c3ccccc3)nn(CC(=O)c3ccccc3)c2=O)c1`, the growth in the assay on NCI-H23 lung is 74.2%; in the assay with NCI-H226 lung, 60.7%; in the assay on NCI-H322M lung, 94.1%; in the assay with HOP-62 NSCLC, 60.4%; in the assay on NCI-H460 lung, 37.8%; with HOP-92 NSCLC, 46.9%. Also, the growth in the assay on NCI-H522 lung was 72.4%; with A549/ATCC NSCLC, 79.5%; with 786-0 renal, 55.8%; in the assay on COLO 205 colon, 84.9%.
As for `COc1ccc2c(c1OC)C(=O)O[C@H]2[C@H]1c2c(cc3c(c2OC)OCO3)CCN1C`, the growth in the assay on NCI-H23 lung is 92.5%; in the assay on NCI-H226 lung it was 99.6%; in the assay with NCI-H322M lung, 104%; in the assay on HOP-62 NSCLC it was 98.1%; in the assay on NCI-H460 lung, 105%; in the assay with HOP-92 NSCLC, 97%. The growth in the assay on NCI-H522 lung is 92%; in the assay on A549/ATCC NSCLC, 101%; with 786-0 renal, 99.5%; in the assay with COLO 205 colon, 104%.
Turning to `O=C(Nc1c2ccccc2nc2ccccc12)c1ccccc1CN1C(=O)c2ccccc2C1=O`, the growth is 28.6% in the assay with NCI-H23 lung; 40.2% in the assay on NCI-H226 lung; 21% in the assay with NCI-H322M lung; 37.4% with HOP-62 NSCLC; 3.79% (active) in the assay on NCI-H460 lung; 38.5% in the assay on HOP-92 NSCLC. For the same compound, the growth in the assay with NCI-H522 lung is 23.7%; with A549/ATCC NSCLC it was 18.8%; in the assay on 786-0 renal it was 38.9%; in the assay on COLO 205 colon it was 9.84% (active).
`CCOC(=O)c1c2c(n(-c3ccc(C#N)cc3)c1-c1ccccc1)C=CCC2`: the growth in the assay with NCI-H23 lung was 89.3%; with NCI-H226 lung, 96.5%; with NCI-H322M lung it was 91.6%; with HOP-62 NSCLC, 83.3%; with NCI-H460 lung, 98.9%; in the assay on HOP-92 NSCLC, 98.4%. Further, the growth in the assay on NCI-H522 lung was 72.1%; in the assay with A549/ATCC NSCLC it was 91.1%; in the assay with 786-0 renal, 101%; in the assay with COLO 205 colon, 87.2%.
With `COc1ccc(-c2c(C(=O)NS(C)(=O)=O)n(Cc3cccc(C(F)(F)F)c3)c3ccccc23)cc1`, the growth was 97.4% in the assay on NCI-H23 lung; 82.1% in the assay with NCI-H226 lung; 94.5% in the assay on NCI-H322M lung; 89.4% in the assay on HOP-62 NSCLC; 89.7% in the assay on NCI-H460 lung; 62.2% with HOP-92 NSCLC. Besides, the growth in the assay with NCI-H522 lung is 80.8%; in the assay on A549/ATCC NSCLC, 88.8%; with 786-0 renal it was 95.3%; in the assay on COLO 205 colon, 105%.
Take `CCOC(=O)c1sc2ncc(-c3ccc(OC)cc3)n2c1C`: the growth is 85.9% in the assay with NCI-H23 lung; 84.3% in the assay with NCI-H226 lung; 97.3% with NCI-H322M lung; 91.4% in the assay with HOP-62 NSCLC; 103% in the assay on NCI-H460 lung; 92.6% in the assay on HOP-92 NSCLC. Also, the growth was 74.7% in the assay with NCI-H522 lung, 104% with A549/ATCC NSCLC, 106% in the assay on 786-0 renal and 105% in the assay on COLO 205 colon.
On to `CN1CCN(c2ccc(-c3cnc4c(-c5csc6ccccc56)cnn4c3)cc2)CC1`, for which the growth in the assay on NCI-H23 lung is 14.3%; with NCI-H226 lung it was -5.69% (active); in the assay with NCI-H322M lung, 10.2%; in the assay on HOP-62 NSCLC, -35.2% (active); in the assay on NCI-H460 lung it was -78.2% (active); in the assay with HOP-92 NSCLC it was 0.36% (active). Besides, the growth was -60.8% (active) in the assay with NCI-H522 lung, -76.9% (active) in the assay with A549/ATCC NSCLC, -68.5% (active) in the assay with 786-0 renal and -80.9% (active) with COLO 205 colon.
As to `CC([C@H]1CCC2C3CCC4C[C@@H](NC=O)CC[C@]4(C)C3CC[C@@]21C)N(C)C` (stereo not given in full), the growth in the assay on NCI-H23 lung is 30.2%; with NCI-H226 lung it was 43.2%; in the assay with NCI-H322M lung, -4.46% (active); with HOP-62 NSCLC, -55.5% (active); with NCI-H460 lung it was -59.3% (active); with HOP-92 NSCLC, 0.955% (active). The growth is 56.5% in the assay on NCI-H522 lung, 15.9% in the assay with A549/ATCC NSCLC, -88.4% (active) in the assay on 786-0 renal and -83.4% (active) in the assay with COLO 205 colon.
For the compound `COc1ccc(C2C(C#N)=C(N)Oc3c2sc2c(C)cccc32)cc1` (stereo not given), the growth in the assay with NCI-H23 lung is 18.2%; with NCI-H226 lung it was 13.5%; in the assay on NCI-H322M lung, 48.2%; with HOP-62 NSCLC it was 40.8%; in the assay on NCI-H460 lung, 7.35% (active); in the assay on HOP-92 NSCLC it was 80%. Moreover, the growth was 21.5% in the assay on NCI-H522 lung, 28.4% in the assay with A549/ATCC NSCLC, 27.8% in the assay on 786-0 renal and 0.625% (active) in the assay with COLO 205 colon.
For the compound `COc1ccc(-n2c(N)c(-c3nc4ccccc4[nH]3)cc(C#N)c2=O)cc1`, the growth is 86.8% in the assay on NCI-H23 lung; 35.3% in the assay with NCI-H226 lung; 102% in the assay on NCI-H322M lung; 90.8% in the assay with HOP-62 NSCLC; 87.1% with NCI-H460 lung; 84.7% with HOP-92 NSCLC. Also, the growth is 74.2% in the assay on NCI-H522 lung, 94.9% in the assay with A549/ATCC NSCLC, 92.5% in the assay on 786-0 renal and 105% with COLO 205 colon.
As to `CCCCCCCCCCCCCCCCCCOc1ccc(CC(=O)OCC[N+]2(C)CCCCC2)cc1`, the growth in the assay on NCI-H23 lung is 86.7%; in the assay with NCI-H226 lung, 101%; in the assay with NCI-H322M lung it was 96.4%; in the assay on HOP-62 NSCLC, 101%; with NCI-H460 lung, 101%; with HOP-92 NSCLC, 97.8%. Also, the growth was 89.2% in the assay with NCI-H522 lung, 88.9% in the assay on A549/ATCC NSCLC, 92.8% in the assay on 786-0 renal and 103% in the assay with COLO 205 colon.
For the compound `Cc1cccc(NCc2cn(-c3ccc(C(=O)O)cc3)nc2-c2ccc(C(=O)O)cc2)n1`, the growth is 110% in the assay with NCI-H23 lung; 99.8% in the assay on NCI-H226 lung; 105% in the assay on NCI-H322M lung; 104% with HOP-62 NSCLC; 104% in the assay on NCI-H460 lung; 105% in the assay on HOP-92 NSCLC. Further, the growth in the assay with NCI-H522 lung was 95.8%; with A549/ATCC NSCLC, 104%; in the assay with 786-0 renal it was 102%; with COLO 205 colon, 111%.
Regarding `COc1cc(C2CC(c3cccc(Br)c3)=NN2C(C)=O)cc(OC)c1OC` (stereo not given), the growth in the assay with NCI-H23 lung was 24.8%; in the assay on NCI-H226 lung, 28%; in the assay with NCI-H322M lung it was 33%; in the assay on HOP-62 NSCLC, 43.7%; in the assay with NCI-H460 lung, 9.31% (active); in the assay with HOP-92 NSCLC it was 78.3%. In addition, the growth in the assay with NCI-H522 lung is -13.8% (active); in the assay with A549/ATCC NSCLC, 29.1%; in the assay with 786-0 renal it was 40.7%; in the assay with COLO 205 colon, 2.52% (active).
